The whole screen tested about 160,000 compounds, of which about 240 (0.15%) were called active. Only a selection was taken, and actives are over-represented in it overall. Unmarked numbers belong to inactive results. Rule as the data show it: active = inhibition above about 40%; inactive = the rest.
These molecules were tested against Cyclic GMP-AMP synthase (Mus musculus) (UniProt Q8C6L5) (assay: inhibition of Mus musculus cGAS, primary biochemical chemiluminescence screen (AID 1259399;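 also: 0% = negative control wells and 100% = reference inhibitor with no enzyme activity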)). Conditions: recombinant cGAS, Kinase-Glo ATP depletion luminescence; at 12.5 µM; hits give high values.
Chain of Cyclic GMP-AMP synthase (Mus musculus) (Q8C6L5 whole entry, looked up): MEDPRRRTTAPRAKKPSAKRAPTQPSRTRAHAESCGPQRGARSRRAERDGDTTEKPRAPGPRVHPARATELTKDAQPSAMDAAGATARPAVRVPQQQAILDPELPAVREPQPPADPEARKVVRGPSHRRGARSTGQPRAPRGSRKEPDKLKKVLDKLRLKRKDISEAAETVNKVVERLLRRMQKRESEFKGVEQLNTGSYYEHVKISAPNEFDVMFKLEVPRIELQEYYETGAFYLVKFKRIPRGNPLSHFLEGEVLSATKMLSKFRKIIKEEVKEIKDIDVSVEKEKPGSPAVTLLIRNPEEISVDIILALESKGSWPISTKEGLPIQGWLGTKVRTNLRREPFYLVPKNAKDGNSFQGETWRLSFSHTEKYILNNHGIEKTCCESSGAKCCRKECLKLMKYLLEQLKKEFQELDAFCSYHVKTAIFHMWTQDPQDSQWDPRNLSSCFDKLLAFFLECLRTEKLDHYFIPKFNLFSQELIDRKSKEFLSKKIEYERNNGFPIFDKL
`S=C(NN=CC1CC=CCC1)NC1CCCCC1` (configuration not stated) showed an inhibition of -5.67%. Molecule `COc1cc([N+](=O)[O-])cc2sc(NC(=O)C(C)C)nc12` has an inhibition of -2.21%. `CN(C)CCNc1cc(C(C)(C)C)nc2c(-c3ccc(Cl)cc3)cnn12` gave an inhibition of -0.291%. `COc1ccccc1NC(=O)c1ccc(-n2nc(-c3ccc(Cl)cc3)cc2N)cc1` showed an inhibition of -3.87%. `O=C(c1ccc(F)cc1F)N1CCC(c2nc(-c3ccc4c(c3)OCO4)no2)CC1` was tested, and the inhibition was -1.48%. For `CC[N+](C)(CC)CCC[n+]1c(-c2ccccc2)c2cc(N)ccc2c2ccc(N)cc21`, the inhibition was 78.9% (active). `CC(C)(C)n1nc2c(c1NC(=O)c1ccc3c(c1)OCO3)CSC2` gave an inhibition of -7.2%. In the case of `CC(C)(C)c1cc(=O)n2[nH]cc(-c3ccc(Cl)cc3)c2n1`, the inhibition is reported as 40% (active). Work on `Cc1[nH]c2c(c1C(=O)NCCOc1ccccc1F)C(=O)CCC2` yielded an inhibition of -9.39%. For `CCc1cc(N2CCN(c3ccccc3F)CC2)nc(SCc2cccc(C(=O)NCC3CCCO3)c2)n1` (configuration not stated), the inhibition was -4.77%. `O=C(CCN1C(=O)COc2ccccc21)N1CCC2(CCCO2)CC1` gave an inhibition of -9.44%. In the case of `C=CCN(C(=O)CCl)c1nc(-c2ccc(Cl)c(Cl)c2)cs1`, the inhibition is reported as 72.2% (active). `Cc1nc2n(n1)C(=O)C(C(c1cccs1)N1CCN(CCO)CC1)S2` (configuration not stated) showed an inhibition of -7.74%. `CC12OC3(CCCCC3)C(C)(OC13CCCCC3)O2` showed an inhibition of -2%. With `O=C(NC(c1ccccc1)c1ccc(Cl)cc1)C1CC1(c1ccccc1)c1ccccc1` (configuration not stated) the inhibition was -5.82%. Molecule `Cc1nc(SCC(=O)c2ccc(Cl)cc2)c(C#N)c(C)c1C` has an inhibition of -5.06%. In the case of `CC(C)N(CC(=O)N(Cc1ccc(F)cc1)Cc1ccco1)C(=O)c1ccc(-c2ccccc2)cc1`, the inhibition is reported as -5.81%. Molecule `O=C(Nc1nnc(C23CC4CC(CC(C4)C2)C3)s1)C12CC3CC(CC(C3)C1)C2` has an inhibition of -5.12%. Work on `CCOc1ccc(C2c3[nH]c4ccccc4c3CCN2C(=O)CSC)cc1` (configuration not stated) yielded an inhibition of -3.44%. Molecule `CCCN1CCN(S(=O)(=O)c2[nH]ncc2C(=O)OCC)CC1` has an inhibition of -10.5%. With `Cc1cc(=O)[nH]c(SCc2cc(-c3ccco3)on2)c1C#N` the inhibition was 9.2%. `CC(C)CN(Cc1ccc(OS(=O)(=O)c2ccc(F)cc2)cc1)S(=O)(=O)c1ccc(Cl)cc1` gave an inhibition of -3.83%. `O=c1n(Cc2noc(-c3ccoc3)n2)nnn1-c1cccs1` was tested, and the inhibition was -17.5%. In the case of `C=CC[C@@H]1CC=C[C@@H](C)N1Cc1nc(-c2ccc(C)o2)oc1C`, the inhibition is reported as 0.508%. With `CCOC(=O)c1cc(-c2ccc(N3CCN(C(=O)COCc4ccccc4)CC3)cc2)n(-c2ccccc2Cl)n1` the inhibition was -7.07%. `C=CCn1c(SCC(=O)c2cc(C)n(CCOC)c2C)nc2scc(-c3ccccc3)c2c1=O` was tested, and the inhibition was 1.74%. In the case of `COc1ccccc1C(=O)N1CCN(c2ccc(F)cc2)C(=O)C1C` (configuration not stated), the inhibition is reported as -4.08%. `O=C(NC1CCN(c2ccccc2C(=O)NCc2ccc3c(c2)OCO3)CC1)c1ccccc1Cl` was tested, and the inhibition was -4.1%. Molecule `O=C1OC(C[N+](=O)[O-])C(Cl)=C1Oc1ccccc1` (configuration not stated) has an inhibition of 22.9%. With `COc1ccc(S(=O)(=O)N(CC(=O)N2CCc3sccc3C2c2ccccc2C)C(C)C)cc1` (configuration not stated) the inhibition was -2.82%. `COC[C@H](C)NC(=O)Cc1sc(C)nc1C` was tested, and the inhibition was -2.6%. In the case of `C[N+](C)(CCCCCC[N+](C)(C)CCCN1C(=O)c2cccc3cccc(c23)C1=O)CCCN1C(=O)c2cccc3cccc(c23)C1=O`, the inhibition is reported as 75.6% (active). For `O=C(Nc1ccc2c(c1)OCO2)c1cc2nc(-c3ccc(F)cc3)cc(C(F)(F)F)n2n1`, the inhibition was -6.41%. `CCn1nc(C(=O)N2CCN(c3ccccc3)CC2)c2c1CCN(C(=O)c1csc(SC)n1)C2` gave an inhibition of -7.21%. `Cc1cc(OC(=O)c2ccc(OC(C)C)cc2)c([N+](=O)[O-])c(=O)[nH]1` gave an inhibition of -0.422%. `CN(C)CCNC(=O)c1nn(-c2cccc(C(F)(F)F)c2)c(=O)n(Cc2ccccc2F)c1=O` showed an inhibition of 1.41%. `NC(=O)c1cncc(-n2ccnc2-c2ccccc2)c1` gave an inhibition of -8.08%. `C=CCN1C(=O)C2(CC(=O)N(CCc3cccc(OC)c3)C2=O)c2cc(OC)ccc21` (configuration not stated) gave an inhibition of -2.01%. For `Cc1ccccc1OCC(=O)N(CCn1cccn1)c1nc2ccccc2s1`, the inhibition was 3%. `Cc1ccccc1-n1c(SCCCC(=O)N2CCN(C(=O)COCc3ccccc3)C(C)C2)nnc1-c1ccco1` (configuration not stated) showed an inhibition of -5.31%. `O=C1NC2(CCN(C(=O)COc3ccccc3)CC2)Nc2ccc(Cl)c(Cl)c21` gave an inhibition of -6.89%. With `Cc1ccc2nc(-c3ccccc3F)c(NC(C)(C)CC(C)(C)C)n2c1` the inhibition was -1.73%. With `COc1ccc(-n2c(SCC(=O)N3CCN(C(=O)C(c4ccccc4)c4ccccc4)C(C)C3)nnc2-c2cccc(OC)c2)cc1` (configuration not stated) the inhibition was -6.69%. `Cc1ccccc1N(CCCN1C(=O)c2cccc3cccc(c23)C1=O)C(=O)c1ccc([N+](=O)[O-])cc1` gave an inhibition of 2.98%. Work on `C=C(C)CN(CC)C(=O)c1ccc(-c2ccc(OC)c(OC)c2OC)s1` yielded an inhibition of -8.29%. `CC(Oc1ccccc1C(N)=O)c1ccccc1Cl` (configuration not stated) showed an inhibition of -1.52%. `COc1ccc(C23CC4CC(CC(C(=O)NC5CC5)(C4)C2)C3)cc1` gave an inhibition of -7.85%.

Reference: PubChem BioAssay AID1259399 (Fisher Drug Discovery Resource Center, 2018)
